Only some compounds are listed: those with a hit (about 4.2% of all), similar ones and a draw of the others.
VDR inh = inhibitors of human vitamin D receptor. Potency, µM, without a hit: max response, negative = inhibition, usual class: inhibitors. hit rate 0.93% among 400,000. VDR-SRC2-3 peptide fluorescence polarization, 2 h. AID 504847. P11473
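Reagent solutions, kept cold and dark, are dispensed first; compounds are then pinned in at 23 nl, plates briefly spun, and incubated 2 h at ambient temperature. Inhibition of VDR–SRC2-3 peptide binding is read by fluorescence polarization.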
PLK1 PBD block = blocks phosphopeptide binding to human PLK1 polo-box domain. hit rate 2.8% among 360,000. Potency, µM, for inactives: max response, negative = inhibition, hits mostly inhibitors. Plk1 PBD binding of FITC phosphopeptide, fluorescence polarization. AID 720504; note: series mostly up to about 57 µM; nearly all actives have a fitted effect of over 65% in size
12-LOX inh = blocks human arachidonate 12S-lipoxygenase; AID 1671190; P18054; Potency, µM (doses to about 108 µM), without a hit: top-dose activity change, negative = inhibition, actives largely listed as inhibitors; hit rate 1.1% among 580,000; purified 12hLO, xylenol orange hydroperoxide absorbance
Target sequence (P18054 whole entry, looked up): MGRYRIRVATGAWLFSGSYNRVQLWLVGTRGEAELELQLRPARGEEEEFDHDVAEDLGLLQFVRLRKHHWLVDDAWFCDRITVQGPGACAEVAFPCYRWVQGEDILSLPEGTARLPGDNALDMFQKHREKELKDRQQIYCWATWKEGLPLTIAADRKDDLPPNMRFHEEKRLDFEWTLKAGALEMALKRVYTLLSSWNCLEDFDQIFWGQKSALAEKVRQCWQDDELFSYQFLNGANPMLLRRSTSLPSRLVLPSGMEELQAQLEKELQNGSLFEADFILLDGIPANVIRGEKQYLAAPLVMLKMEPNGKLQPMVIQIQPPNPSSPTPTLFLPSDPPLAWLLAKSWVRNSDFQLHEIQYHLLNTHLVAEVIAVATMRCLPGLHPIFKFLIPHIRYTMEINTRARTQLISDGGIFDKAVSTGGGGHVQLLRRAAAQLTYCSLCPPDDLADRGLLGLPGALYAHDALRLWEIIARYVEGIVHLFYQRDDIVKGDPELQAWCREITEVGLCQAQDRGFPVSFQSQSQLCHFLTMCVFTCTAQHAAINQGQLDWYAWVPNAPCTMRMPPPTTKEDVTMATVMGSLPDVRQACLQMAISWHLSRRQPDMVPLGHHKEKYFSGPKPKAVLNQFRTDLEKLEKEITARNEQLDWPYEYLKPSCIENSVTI
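Purified human 12hLO (150 nM final) in 25 mM Hepes, 0.01% Triton X-100, pH 7.0 was preincubated 15 min at room temperature with compound. Then 40 uM arachidonic acid was added, 30 min. Hydroperoxide was read by Fe-XO absorbance ratio 573/405 nm.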
Sfp inh = Sfp phosphopantetheinyl transferase inhibition; Potency, µM, without a hit: largest response in the series, negative = inhibition, actives largely listed as inhibitors; hit rate 3.5% among 310,000; AID 1490; Biochemical Sfp PPTase activity, qHTS; Q9F4F7;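 note: the enzyme is Sfp with the accession as filed and its product quenches rhodamine fluorescence; 0% = enzyme reaction without inhibitor and -100% = no enzyme wells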
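Fluorescence-quenching assay: 15 nM Sfp-PPTase preincubated 15 min at room temperature with compound, then 5 uM rhodamine-CoA and 12.5 uM BHQ-2-labelled YbbR peptide added. Fluorescence (ex 525/em 598 nm) read at start and after 30 min; difference gives rate.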
* hit, by the source's call; ! = not confirmed by another sample; [ ] = another dose, or the depositor's remark. Calls come from the whole dose curve; as a rule, active = well fitted curve in the direction sought with a large enough effect; inconclusive = small, poorly fitted or top-dose-only effect, or another doubt; inactive = no such curve, though single readings can be large; an effect the other way counts as inactive or inconclusive. Unless noted, % is set by controls: 0 for no effect and ±100 for the full control effect; potency is the fitted concentration of half-maximal effect.

Results for C=CCn1c(=O)c2c(nc(Br)n2Cc2ccccc2Cl)n(C)c1=O ?
VDR inh: -3.5%; PLK1 PBD block: 29.9µM*; 12-LOX inh: -13.2%; Sfp inh: 4.9%

How did C/C=C/C=C/C(=O)[C@@H]1[C@@H]([C@]2(C)OC(=O)C(C)=C2O)[C@H]2/C(=C(O)/C=C/C=C/C)C(=O)[C@]1(C)C(=O)C2(C)O (stereo not given in full) do in these assays?
VDR inh: inconclusive; PLK1 PBD block: inconclusive; 12-LOX inh: inconclusive; Sfp inh: 50.1µM*

How did CC(Oc1ccc(-c2ccccc2)cc1)C(=O)N1CCOCC1 (stereo not given) do in these assays?
VDR inh: 8.1%; PLK1 PBD block: -2.6%; 12-LOX inh: 0.0%; Sfp inh: 12.1%

Results for CC(CNCC1CCCO1)COc1ccccc1 (stereo not given) ?
VDR inh: -1.8%; PLK1 PBD block: 29.9µM*; 12-LOX inh: -39.1%; Sfp inh: 6.3%

Results for CNC(=O)C1C(=S)NC(N)=C(C#N)C1c1ccccc1 (stereo not given) ?
VDR inh: 20µM*; PLK1 PBD block: 26.7µM*; 12-LOX inh: inconclusive; Sfp inh: 3.98µM*

How did C=CCOC(=O)C(C(C)=O)C(NC(=O)OC)c1ccc(F)cc1 (stereo not given) do in these assays?
Sfp inh: -6.8%

How did C[C@H](NC(=O)C1CC(=O)N(c2ccc3c(c2)OCO3)C1)C(=O)NC1CCCCC1 (stereo not given in full) do in these assays?
VDR inh: inconclusive; PLK1 PBD block: 10.6µM*; 12-LOX inh: 9.8%; Sfp inh: 2.8%

What do the screens show for `CC1(C)C(=O)C=C[C@@]2(C)C1C=C[C@@]1(C)C2CC[C@@]2(C)C(c3ccoc3)OC(=O)C3OC312` (stereo not given in full)?
VDR inh: 3.55µM*; Sfp inh: 0.9%

What do the screens show for `COc1ccccc1N1CCN(S(=O)(=O)c2c(C(=O)N3CCOCC3)c(C)n(C)c2C)CC1`?
VDR inh: inconclusive; PLK1 PBD block: 3.36µM*; 12-LOX inh: 6.6%; Sfp inh: 12.0%

What do the screens show for `COc1ccc(N=N/C(C(C)=O)=C(/C)O)cc1`?
VDR inh: -5.0%; PLK1 PBD block: -5.1%; 12-LOX inh: inconclusive; Sfp inh: 13.6%

Results for Cc1ccoc1-c1nc2ccncc2[nH]1 ?
12-LOX inh: 9.3%[176 µM]

Results for COc1ccc(/C=C/C(=O)c2ccc(Br)cc2)cc1 ?
12-LOX inh: -4.2%

What do the screens show for `CCn1c(-c2nonc2N)nc2cnc(Oc3cccc(NC(=O)c4ccc(OCCN5CCOCC5)cc4)c3)cc21`?
12-LOX inh: -35.4%[57.4 µM]

What do the screens show for `CCOC(=O)CSc1nc(C)c(CC)c(C)c1C(N)=O`?
VDR inh: 7.1%; PLK1 PBD block: -5.9%; 12-LOX inh: -9.4%; Sfp inh: 12.7%

What do the screens show for `CCC(C(=O)N1CCC(c2n[nH]c(=O)n2Cc2ccc(OC)cc2)CC1)c1ccccc1` (stereo not given)?
12-LOX inh: 35.5µM*

How did c1cc2c(cc1C1CCCCC1)c1c3n2CCN[C@H]3CCC1 do in these assays?
VDR inh: -12.8%; 12-LOX inh: inconclusive; Sfp inh: 5.62µM*

What do the screens show for `Cc1cccc(C(=O)Nc2ccc(NC(=S)NC(=O)c3cccc(Cl)c3)cc2)c1`?
12-LOX inh: 17.8µM*

How did CCOc1ccc(CSCCNC(=S)Nc2ccccc2)cc1 do in these assays?
VDR inh: -21.1%; PLK1 PBD block: -1.5%; 12-LOX inh: 44.7µM*; Sfp inh: 12.8%

How did CCSc1ncc(/C=N/Nc2ccc([N+](=O)[O-])cc2)n1C do in these assays?
VDR inh: -1.3%; PLK1 PBD block: 8.8%; 12-LOX inh: 0.0%; Sfp inh: -8.7%

What do the screens show for `Cc1cc(C(=O)C(C)Cl)c(C)n1Cc1ccco1` (stereo not given)?
VDR inh: -9.8%; PLK1 PBD block: 21.2µM*; 12-LOX inh: -7.2%; Sfp inh: -7.9%

Results for CCN(CC)S(=O)(=O)c1ccc(C)c(NC(=O)CNc2cccc(S(=O)(=O)N3CCOCC3)c2)c1 ?
VDR inh: 11.1%; PLK1 PBD block: 3.0%; 12-LOX inh: 9.7%

What do the screens show for `CON(c1nc(Cl)nc(N(C)C)n1)S(=O)(=O)c1ccc(C)cc1`?
VDR inh: -23.2%; PLK1 PBD block: 26.7µM*; 12-LOX inh: -14.2%; Sfp inh: 0.3%

How did CN(Cc1cn(-c2ccccc2)nc1-c1cc2ccccc2o1)C(=O)CCC(=O)O do in these assays?
VDR inh: 79.4µM*; PLK1 PBD block: 4.23µM*; 12-LOX inh: -3.6%; Sfp inh: 15.9%

Results for COc1ccc(CNC(=O)C(=O)NCC(c2cccs2)S(=O)(=O)c2ccc(F)cc2)cc1 (stereo not given) ?
VDR inh: 7.1%; 12-LOX inh: -1.5%

What do the screens show for `CC1Cc2nc(SCC(=O)N3CCN(c4ccccc4)CC3)n(CCc3ccccc3)c(=O)c2S1` (stereo not given)?
VDR inh: 2.6%; PLK1 PBD block: -4.0%; 12-LOX inh: 26.7%; Sfp inh: 44.7µM*

Results for CC(C)(C)C(=O)[C@@H]1[C@@H]2C(=O)N(C3CCCCC3)C(=O)[C@@H]2[C@H]2c3ccccc3C=CN12 ?
VDR inh: 27.5%; PLK1 PBD block: 26.7µM*; 12-LOX inh: inconclusive; Sfp inh: -18.3%

Results for O=c1nc2n(-c3ccccc3F)c3ccccc3cc-2c(=O)[nH]1 ?
VDR inh: -10.1%; 12-LOX inh: -28.8%

How did Cc1ccc(N(CC(=O)NC(C)c2ccccc2)S(=O)(=O)c2c(C)n[nH]c2C)cc1 (stereo not given) do in these assays?
VDR inh: -20.6%; PLK1 PBD block: -16.9%; 12-LOX inh: 2.6%; Sfp inh: -5.5%

What do the screens show for `CCOC(=O)c1c(NC(=O)c2cc(Cl)ccc2Cl)sc2c1CCCC2`?
VDR inh: -29.2%; 12-LOX inh: -9.7%

Results for CCc1ccccc1NC(=O)CC(C)S(=O)(=O)c1ccc2c(c1)NC(=O)CO2 (stereo not given) ?
VDR inh: 9.7%; 12-LOX inh: -19.1%

Results for CN(C)c1ccc(C(=O)N/N=C/c2ccc(Br)s2)cc1 ?
12-LOX inh: 20µM*

What do the screens show for `CCOC(=O)C1(C)CCN1C(=O)c1ccc(SC(F)(F)F)cc1` (stereo not given)?
PLK1 PBD block: -5.7%; 12-LOX inh: -10.2%

How did Cc1ccc(CN2CCC3(CC2)CCN(Cc2cccnc2)CC3CO)s1 (stereo not given) do in these assays?
12-LOX inh: 2.9%

Results for Cc1cccn2c(=O)c3cc(C(N)=S)c(=N)n(CCCOC(C)C)c3nc12 ?
VDR inh: 25.1µM*; PLK1 PBD block: -25.2%; 12-LOX inh: inconclusive; Sfp inh: inconclusive

Screening data from PubChem.
